# Experimental data as given in the supplement of paper PMC10849652.
# Of roughly 7,900 targets only a part is listed; those with a hit were picked by preference. About 0.6% of all pairs of compound and target were hits. A number with no mark means an inactive call.
# How the values were obtained:
# Assay in all cases: log2 fold change, soluble protein after heating vs DMSO (PISA); higher = thermal stabilisation; K562 cells, 10 uM, 30 min; active = over 0.2 and 3.5 SD of the protein, either way, in both replicates (recomputed)
# [1] = compound: CN1CCN(CCOc2cc(OC3CCOCC3)c3c(Nc4c(Cl)ccc5c4OCO5)ncnc3c2)CC1 [saracatinib]
# In short: (§1)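 K562 cells at 2×10^6 cells/mL were treated with 10 μM compound for 30 min. Aliquots were heated for 3 min across 48°C-58°C, pooled, and extracted in PBS with 0.5% NP-40 at 4°C; soluble protein was the supernatant after 21,000xg for 90 min. Soluble protein was quantified by TMTpro 16plex LC-MS/MS with channel sums equalised, and reported as log2 fold change in thermal stability against DMSO controls, with values from duplicates.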
# [2] = compound: CN1CCN(c2nc(C3=C(c4c[nH]c5ccccc45)C(=O)NC3=O)c3ccccc3n2)CC1 [sotrastaurin]
# In short: as §1
# [3] = compound: CN1CC[C@H](c2c(O)cc(O)c3c(=O)cc(-c4ccccc4Cl)oc23)[C@H](O)C1 [alvocidib]
# In short: as §1
# [4] = compound: CN1CCc2c(c3ccccc3n2Cc2ccc(C(=O)NO)cc2)C1 [Tubastatin A]
# In short: as §1
# [5] = compound: CNC(=O)C1=CC=CC=C1NC2=NC(=NC=C2Cl)NC3=C(C=C(C=C3)N4CCOCC4)OC
# In short: as §1
# [6] = compound: CNC(=O)c1ccc(Nc2ncc(C(F)(F)F)c(NCc3nccnc3N(C)S(C)(=O)=O)n2)cc1 [defactinib]
# In short: as §1
# [7] = compound: CNCc1ccc(-c2[nH]c3cc(F)cc4c3c2CCNC4=O)cc1 [rucaparib]
# In short: as §1
# [8] = compound: CNc1nc(-c2ccc3c(N)n[nH]c3c2)cc(N2C[C@@H](C(=O)NC3CCCCC3)CC[C@H]2C)n1
# In short: as §1
# [9] = compound: COC(=O)N[C@@H](C)CNc1nccc(-c2cn(C(C)C)nc2-c2cc(Cl)cc(NS(C)(=O)=O)c2F)n1 [encorafenib]
# In short: as §1
# [10] = compound: COC(=O)[C@H](CCSC)NC(=O)C1=C(C=C(C=C1)NC[C@H](CS)N)C2=CC=CC=C2
# In short: as §1
# [11] = compound: COC1=CC=C(C=C1)CN2C=CC3=C2C=C(C=C3)C(=O)NO
# In short: as §1
# [12] = compound: CON(C)C(=O)N1N=C(c2cc(F)ccc2F)S[C@@]1(CCCN)c1ccccc1 [filanesib]
# In short: as §1
# [13] = compound: CO[C@H]1C[C@@H]2CC[C@@H](C)[C@@](O)(O2)C(=O)C(=O)N2CCCC[C@H]2C(=O)O[C@H]([C@H](C)C[C@@H]2CC[C@H](n3cnnn3)[C@H](OC)C2)CC(=O)[C@H](C)/C=C(\C)[C@@H](O)[C@@H](OC)C(=O)[C@H](C)C[C@H](C)/C=C/C=C/C=C/1C [zotarolimus]
# In short: as §1
# [14] = compound: COc1cc(C(=O)O)ccc1NC(=O)[C@@H]1N[C@@H](CC(C)(C)C)[C@](C#N)(c2ccc(Cl)cc2F)[C@H]1c1cccc(Cl)c1F [idasanutlin]
# In short: as §1
# [15] = compound: COc1cc(Nc2ncc3c(n2)-c2ccc(Cl)cc2C(c2c(F)cccc2OC)=NC3)ccc1C(=O)O [alisertib]
# In short: as §1
# [16] = compound: COc1cc2nc(-c3cc(F)ccc3O)nc(N[C@@H]3CNC[C@H]3C(C)(C)O)c2cc1OC
# In short: as §1
# [17] = compound: COc1cc2ncnc(Nc3ccc(F)c(Cl)c3)c2cc1OCCCN1CCOCC1 [gefitinib]
# In short: as §1
# [18] = compound: COc1cccc2cc(-c3nc([C@H]4CC[C@H](C(=O)O)CC4)n4ncnc(N)c34)[nH]c12
# In short: as §1
# [19] = compound: CS(=O)(=O)CCNCc1ccc(-c2ccc3ncnc(Nc4ccc(OCc5cccc(F)c5)c(Cl)c4)c3c2)o1 [lapatinib]
# In short: as §1
# [20] = compound: CS(=O)(=O)N1CCN(Cc2cc3nc(-c4cccc5[nH]ncc45)nc(N4CCOCC4)c3s2)CC1 [pictilisib]
# In short: as §1
# Sequence of UniProt Q9BQY4 (Q9BQY4 whole entry, looked up): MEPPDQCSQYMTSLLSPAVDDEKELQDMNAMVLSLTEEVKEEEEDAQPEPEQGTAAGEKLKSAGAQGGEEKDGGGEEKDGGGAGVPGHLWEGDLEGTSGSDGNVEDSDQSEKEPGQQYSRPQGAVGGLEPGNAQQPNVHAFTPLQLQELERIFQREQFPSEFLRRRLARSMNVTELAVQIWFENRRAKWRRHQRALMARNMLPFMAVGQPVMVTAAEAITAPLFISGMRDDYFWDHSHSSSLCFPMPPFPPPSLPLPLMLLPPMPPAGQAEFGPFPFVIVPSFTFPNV
# Sequence of UniProt Q8TBN0 (Q8TBN0 whole entry, looked up): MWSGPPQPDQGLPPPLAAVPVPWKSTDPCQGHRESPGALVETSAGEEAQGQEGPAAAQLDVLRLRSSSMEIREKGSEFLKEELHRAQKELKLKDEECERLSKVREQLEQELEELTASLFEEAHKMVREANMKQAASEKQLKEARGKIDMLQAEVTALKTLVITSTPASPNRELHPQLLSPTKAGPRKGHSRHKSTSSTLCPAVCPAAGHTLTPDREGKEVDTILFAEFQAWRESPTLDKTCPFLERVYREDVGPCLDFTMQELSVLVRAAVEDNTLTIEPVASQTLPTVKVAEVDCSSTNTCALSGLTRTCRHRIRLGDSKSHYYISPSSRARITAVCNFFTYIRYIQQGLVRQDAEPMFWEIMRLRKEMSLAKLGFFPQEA
# Sequence of UniProt Q13546 (Q13546 whole entry, looked up): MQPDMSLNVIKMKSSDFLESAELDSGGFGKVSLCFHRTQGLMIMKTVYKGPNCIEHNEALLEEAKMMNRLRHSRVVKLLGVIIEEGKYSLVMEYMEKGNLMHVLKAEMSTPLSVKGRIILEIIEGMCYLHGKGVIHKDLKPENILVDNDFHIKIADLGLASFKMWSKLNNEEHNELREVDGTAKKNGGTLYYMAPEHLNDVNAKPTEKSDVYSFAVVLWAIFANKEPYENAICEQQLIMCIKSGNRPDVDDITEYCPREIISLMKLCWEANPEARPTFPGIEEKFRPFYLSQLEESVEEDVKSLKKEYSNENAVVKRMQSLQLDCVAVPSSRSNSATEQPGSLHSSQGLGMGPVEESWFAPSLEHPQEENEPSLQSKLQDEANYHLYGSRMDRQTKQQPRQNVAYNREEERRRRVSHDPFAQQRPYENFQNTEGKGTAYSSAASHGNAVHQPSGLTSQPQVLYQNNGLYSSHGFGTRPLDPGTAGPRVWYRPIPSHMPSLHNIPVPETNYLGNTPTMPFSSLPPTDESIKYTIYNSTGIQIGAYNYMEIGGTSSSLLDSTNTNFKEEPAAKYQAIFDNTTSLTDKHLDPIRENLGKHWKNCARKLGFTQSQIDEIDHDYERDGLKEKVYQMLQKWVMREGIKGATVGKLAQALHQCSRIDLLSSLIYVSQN
# Sequence of UniProt Q96EE3 (Q96EE3 whole entry, looked up): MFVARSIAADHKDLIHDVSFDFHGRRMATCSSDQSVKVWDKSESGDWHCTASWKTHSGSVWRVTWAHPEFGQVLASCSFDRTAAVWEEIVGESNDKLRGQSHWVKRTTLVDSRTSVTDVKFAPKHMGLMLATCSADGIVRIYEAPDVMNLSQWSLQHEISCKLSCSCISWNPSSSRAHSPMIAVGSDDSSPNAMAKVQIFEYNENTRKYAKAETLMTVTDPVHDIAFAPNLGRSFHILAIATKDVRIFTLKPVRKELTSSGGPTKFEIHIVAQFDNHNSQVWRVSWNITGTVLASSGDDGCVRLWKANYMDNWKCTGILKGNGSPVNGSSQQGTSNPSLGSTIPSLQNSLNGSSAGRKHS
# Sequence of UniProt P41440 (P41440 whole entry, looked up): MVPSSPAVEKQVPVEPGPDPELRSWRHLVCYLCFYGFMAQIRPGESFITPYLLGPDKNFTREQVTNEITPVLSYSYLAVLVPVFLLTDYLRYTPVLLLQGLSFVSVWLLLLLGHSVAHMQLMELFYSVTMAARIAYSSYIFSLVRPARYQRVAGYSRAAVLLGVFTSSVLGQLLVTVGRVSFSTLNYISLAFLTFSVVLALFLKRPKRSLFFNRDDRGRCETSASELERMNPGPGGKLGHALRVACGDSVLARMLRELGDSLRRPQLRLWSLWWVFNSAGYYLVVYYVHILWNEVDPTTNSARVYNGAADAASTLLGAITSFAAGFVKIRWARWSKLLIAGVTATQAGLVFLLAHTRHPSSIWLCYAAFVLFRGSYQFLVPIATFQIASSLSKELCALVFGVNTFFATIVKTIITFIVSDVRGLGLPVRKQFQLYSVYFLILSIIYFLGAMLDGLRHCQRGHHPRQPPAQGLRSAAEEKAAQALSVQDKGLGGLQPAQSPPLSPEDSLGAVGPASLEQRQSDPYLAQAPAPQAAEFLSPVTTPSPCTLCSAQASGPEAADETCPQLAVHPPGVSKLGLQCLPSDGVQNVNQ
# Sequence of UniProt Q9BUV8 (Q9BUV8 whole entry, looked up): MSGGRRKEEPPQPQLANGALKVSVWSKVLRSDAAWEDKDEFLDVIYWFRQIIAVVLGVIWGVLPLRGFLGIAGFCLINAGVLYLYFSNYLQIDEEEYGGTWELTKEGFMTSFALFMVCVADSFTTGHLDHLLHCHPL
# Sequence of UniProt O94979 (O94979 whole entry, looked up): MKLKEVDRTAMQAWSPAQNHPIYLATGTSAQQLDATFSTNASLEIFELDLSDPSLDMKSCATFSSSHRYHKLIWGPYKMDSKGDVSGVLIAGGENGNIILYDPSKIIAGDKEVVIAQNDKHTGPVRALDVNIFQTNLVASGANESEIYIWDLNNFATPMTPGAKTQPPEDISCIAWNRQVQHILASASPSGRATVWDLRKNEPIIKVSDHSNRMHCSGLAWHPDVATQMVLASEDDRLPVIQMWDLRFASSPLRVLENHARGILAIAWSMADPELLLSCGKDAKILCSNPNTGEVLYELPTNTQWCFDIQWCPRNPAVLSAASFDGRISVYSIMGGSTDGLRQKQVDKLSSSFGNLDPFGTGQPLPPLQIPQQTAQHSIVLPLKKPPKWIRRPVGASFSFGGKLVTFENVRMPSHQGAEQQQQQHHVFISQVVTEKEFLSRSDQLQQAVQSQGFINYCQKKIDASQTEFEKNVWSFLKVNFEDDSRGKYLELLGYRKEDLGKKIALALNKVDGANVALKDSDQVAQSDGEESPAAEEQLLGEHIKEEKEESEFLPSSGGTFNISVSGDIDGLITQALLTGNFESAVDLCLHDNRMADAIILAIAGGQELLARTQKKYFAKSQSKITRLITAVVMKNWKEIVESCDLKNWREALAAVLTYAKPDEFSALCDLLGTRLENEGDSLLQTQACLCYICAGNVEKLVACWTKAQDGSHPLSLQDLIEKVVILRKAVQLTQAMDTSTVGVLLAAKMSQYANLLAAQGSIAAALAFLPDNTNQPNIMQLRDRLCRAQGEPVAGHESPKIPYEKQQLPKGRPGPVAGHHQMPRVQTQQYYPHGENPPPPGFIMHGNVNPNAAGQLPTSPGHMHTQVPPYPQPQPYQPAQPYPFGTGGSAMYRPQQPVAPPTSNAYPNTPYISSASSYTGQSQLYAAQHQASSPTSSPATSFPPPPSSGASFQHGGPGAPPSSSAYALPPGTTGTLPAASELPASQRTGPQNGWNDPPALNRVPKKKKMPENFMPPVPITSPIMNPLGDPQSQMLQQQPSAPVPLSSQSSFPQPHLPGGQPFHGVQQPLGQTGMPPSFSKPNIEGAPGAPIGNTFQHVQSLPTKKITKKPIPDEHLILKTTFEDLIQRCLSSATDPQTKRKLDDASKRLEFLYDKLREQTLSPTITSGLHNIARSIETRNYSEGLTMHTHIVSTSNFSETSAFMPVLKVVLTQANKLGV
# Sequence of UniProt Q9UBS8 (Q9UBS8 whole entry, looked up): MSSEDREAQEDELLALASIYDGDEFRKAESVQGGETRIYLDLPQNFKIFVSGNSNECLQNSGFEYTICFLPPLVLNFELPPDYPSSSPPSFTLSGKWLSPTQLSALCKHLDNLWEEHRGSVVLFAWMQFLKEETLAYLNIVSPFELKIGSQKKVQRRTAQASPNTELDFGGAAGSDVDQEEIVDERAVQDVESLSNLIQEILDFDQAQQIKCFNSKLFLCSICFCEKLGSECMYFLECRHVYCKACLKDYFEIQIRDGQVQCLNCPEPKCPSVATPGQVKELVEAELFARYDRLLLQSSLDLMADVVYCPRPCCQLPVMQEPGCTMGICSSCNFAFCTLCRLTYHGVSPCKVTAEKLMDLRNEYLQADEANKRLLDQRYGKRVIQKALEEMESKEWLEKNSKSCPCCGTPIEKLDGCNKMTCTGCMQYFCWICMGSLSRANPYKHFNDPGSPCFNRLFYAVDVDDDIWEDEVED
# Sequence of UniProt Q5T160 (Q5T160 whole entry, looked up): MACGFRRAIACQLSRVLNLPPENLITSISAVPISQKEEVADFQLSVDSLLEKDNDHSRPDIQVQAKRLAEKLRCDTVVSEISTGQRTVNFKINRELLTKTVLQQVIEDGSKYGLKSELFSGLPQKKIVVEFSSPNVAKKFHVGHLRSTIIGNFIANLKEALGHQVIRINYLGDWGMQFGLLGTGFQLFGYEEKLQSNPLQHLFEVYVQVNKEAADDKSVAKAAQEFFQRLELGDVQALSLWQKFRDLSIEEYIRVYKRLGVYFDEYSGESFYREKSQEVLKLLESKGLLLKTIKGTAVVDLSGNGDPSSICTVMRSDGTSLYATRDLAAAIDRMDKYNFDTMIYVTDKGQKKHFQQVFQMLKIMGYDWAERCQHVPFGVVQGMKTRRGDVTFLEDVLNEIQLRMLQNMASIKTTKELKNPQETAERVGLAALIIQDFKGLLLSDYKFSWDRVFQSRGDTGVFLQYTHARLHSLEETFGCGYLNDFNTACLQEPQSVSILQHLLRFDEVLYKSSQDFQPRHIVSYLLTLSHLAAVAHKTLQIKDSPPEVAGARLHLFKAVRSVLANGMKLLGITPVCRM
# Sequence of UniProt Q14493 (Q14493 whole entry, looked up): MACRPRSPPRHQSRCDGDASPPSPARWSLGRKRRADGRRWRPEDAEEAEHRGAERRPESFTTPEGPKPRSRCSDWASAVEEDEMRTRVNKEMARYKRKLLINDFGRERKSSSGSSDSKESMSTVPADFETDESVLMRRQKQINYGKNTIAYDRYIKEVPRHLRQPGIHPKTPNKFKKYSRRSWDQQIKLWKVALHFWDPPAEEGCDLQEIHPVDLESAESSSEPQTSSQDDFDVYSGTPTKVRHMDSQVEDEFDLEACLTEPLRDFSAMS
Target,log2 fold change [1],log2 fold change [2],log2 fold change [3],log2 fold change [4],log2 fold change [5],log2 fold change [6],log2 fold change [7],log2 fold change [8],log2 fold change [9],log2 fold change [10],log2 fold change [11],log2 fold change [12],log2 fold change [13],log2 fold change [14],log2 fold change [15],log2 fold change [16],log2 fold change [17],log2 fold change [18],log2 fold change [19],log2 fold change [20]
SLC19A1 (UniProt P41440),0.012,-0.173,0.06,-0.021,-0.035,-0.061,-0.179,-0.048,0.041,-0.003,0.047,-0.164,-0.106,0.023,-0.034,0.003,0,0.086,-0.066,-0.026
SEC31A (UniProt O94979),-0.086,-0.084,-0.006,0.019,0.043,-0.036,0.002,-0.015,0.062,-0.03,0.01,0.063,0.029,-0.039,0.006,0.211,0.008,-0.01,-0.036,-0.002
RAB3IL1 (UniProt Q8TBN0),0.007,-0.02,0.06,-0.02,0.023,-0.042,-0.005,0.001,-0.03,-0.022,-0.006,-0.003,-0.023,0,-0.115,0.07,0.033,0.038,0.001,-0.019
SCAMP2 (UniProt H3BUB6),-0.149,0.171,0.253,-0.056,-0.043,0.088,0.072,-0.155,-0.311,0.096,-0.27,0.126,-0.217,0.134,-0.019,0.319,0.003,0.188,-0.329,
RAB5IF isoform 5 (UniProt Q9BUV8),0.114,-0.018,-0.115,-0.139,-0.08,-0.01,-0.014,-0.018,0.08,0.031,0.429 (active),-0.243,-0.074,-0.015,-0.081,-0.021,0.018,0.002,0.006,0.006
RHOXF2 (UniProt Q9BQY4),0.015,-0.002,0.011,0.042,-0.021,0.008,0.09,-0.074,-0.018,0.066,0.017,0.013,-0.039,0.02,-0.068,-0.001,-0.021,0.056,-0.028,0.088
RPS3 (UniProt P23396),-0.03,0.031,0.201,0.094,0.082,0.208,0.097,0.04,0.045,0.002,-0.093,0.102,-0.023,0.055,-0.05,-0.027,-0.056,-0.149,0.053,-0.059
SLBP (UniProt Q14493),-0.083,-0.077,-0.091,0.117,0.113,-0.128,-0.158,0.02,0.113,0,-0.148,-0.035,0.112,0.224,-0.152,-0.199,0.034,0.077,0.004,0.05
RHOA (UniProt P61586),0.079,-0.025,0.018,-0.025,-0.029,0,0.074,0.012,-0.126,0.08,0.284 (active),-0.012,-0.054,0.1,-0.085,-0.118,0.036,-0.012,0.036,-0.178
RARS2 (UniProt Q5T160),0.005,-0.101,-0.086,-0.056,-0.035,-0.064,0.003,-0.042,0.026,-0.003,0.009,-0.245 (active),0.007,-0.071,-0.016,-0.028,-0.013,0.051,0.051,-0.031
SESN2 (UniProt P58004),-0.009,-0.222,-0.147,0.131,0.039,-0.229,0.044,0.09,0.041,-0.121,0.013,-0.174,0.099,-0.107,-0.005,-0.112,0.08,-0.085,0.25,0.167
RNF14 (UniProt Q9UBS8),-0.02,-0.042,-0.112,-0.014,0.007,-0.096,-0.015,-0.043,-0.027,0.042,0.034,-0.093,0.018,0.043,-0.035,-0.038,0.003,-0.048,0.006,0.045
RIPK1 (UniProt Q13546),-0.197,-0.208,-0.047,0.017,0.191,0.028,0.161,0.212,0.073,-0.097,0,0.049,0.098,0.022,-0.052,0.032,0.043,-0.214,0.055,0.027
SEH1L isoform 1 (UniProt Q96EE3),0.009,-0.022,0.018,-0.015,-0.029,-0.012,-0.016,-0.053,0.025,-0.007,-0.004,0.012,-0.03,-0.014,-0.024,0.025,0.015,0.038,-0.045,0.017
"SART3, A0A499FI31",-0.011,-0.13,-0.291 (active),0.035,0.021,-0.448 (active),-0.156,-0.041,0.025,0.001,0.059,-0.036,0.054,-0.044,-0.042,-0.192,-0.019,-0.019,0.016,-0.083
RAB9A (UniProt P51151),0.015,0.02,-0.04,-0.018,-0.054,0,-0.017,-0.02,-0.012,-0.013,0.022,-0.074,0.024,-0.026,-0.021,0.008,0.015,0.067,-0.026,-0.011
